The term inhibition denotes the change of the read-out against control, counted positive when it falls.

Some of the results follow. Unmarked numbers belong to inactive results. Activity calls are given as the source filed them.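 How the source made its calls: active means mean inhibition above about 50% in the one-dose retest (limit read from the data); inactive means the rest.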

The target of this test is Sentrin-specific protease 6 (Homo sapiens) (UniProt Q9GZR1). Nature of the test: SENP6 protease inhibitors, confirmation, biochemical, luminescence, single concentration (AID 488915). The settings on record: recombinant SENP6, Z-RLRGG-aminoluciferin luminescence; at 12.5 µM; stronger effect = higher value.
Sentrin-specific protease 6 (Homo sapiens), sequence (Q9GZR1 628-1112 limits assumed): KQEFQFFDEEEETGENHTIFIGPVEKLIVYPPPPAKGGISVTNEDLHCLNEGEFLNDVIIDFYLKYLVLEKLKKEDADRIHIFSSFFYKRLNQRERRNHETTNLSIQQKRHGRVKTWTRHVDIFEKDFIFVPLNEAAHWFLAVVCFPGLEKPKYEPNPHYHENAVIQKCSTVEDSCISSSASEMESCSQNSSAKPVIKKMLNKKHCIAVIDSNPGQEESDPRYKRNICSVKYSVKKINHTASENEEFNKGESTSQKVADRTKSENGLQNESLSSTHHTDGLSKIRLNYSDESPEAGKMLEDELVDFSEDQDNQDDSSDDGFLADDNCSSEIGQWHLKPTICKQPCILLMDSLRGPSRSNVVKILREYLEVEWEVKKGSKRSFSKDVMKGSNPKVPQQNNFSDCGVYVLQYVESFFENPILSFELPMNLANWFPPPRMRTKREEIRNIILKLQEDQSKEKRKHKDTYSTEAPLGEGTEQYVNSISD
With `Cc1ccc(F)c(NC(=O)CCc2ccccc2)c1`, the inhibition is 30.4%.

Regarding `CN(CCO)c1ccc(/C=N/Nc2nncc3ccccc23)cc1`, the inhibition is 99.7% (active).

Take `C/C(=C\C(=O)c1ccccc1)Nc1cccc(O)c1`: the inhibition is 47.3%.

On to `O=c1c(-c2cccc(Cl)c2)c[nH]n1-c1ccccc1`, for which the inhibition is 61.4% (active).

In the case of `COCCN(CCOC)c1nc(N)c2c(N)nc3c(c2c1C#N)CC(=O)N3Cc1ccc(Cl)cc1`, the inhibition is -0.6%.

With `O=C(Nc1ccccc1)c1cc2ccccc2[nH]1`, the inhibition was -15.9%.

As to `Cc1cccc(NS(=O)(=O)c2cccc(C(=O)NNC(=O)c3ccccc3O)c2)c1`, the inhibition was 54.5% (active).

As for `CC(=O)Oc1ccc2c(c1)C(=O)c1ccccc1C2=O`, the inhibition is 43.9%.

As for `Cc1ccn2cc(-c3nonc3C)cc2c1`, the inhibition was 77% (active).

As to `CC(C)Cc1cc(C(=O)Nc2cc(Br)ccc2O)no1`, the inhibition was 21.4%.

With `Cc1nonc1C(=O)N/N=C/c1ccc(O)cc1`, the inhibition was 101% (active).

`Cc1cccc(OC(=O)c2sc3ncn(C)c(=O)c3c2C)c1`: the inhibition was 0.1%.

As to `Cc1cccc(Nc2nc(-c3ccccc3)cs2)n1`, the inhibition is 91.5% (active).

As to `O=C(/C=C/c1ccco1)Nc1ccc(Oc2ccccc2)cc1`, the inhibition was 64.2% (active).

For `Cc1[nH]n(-c2ccc([N+](=O)[O-])cc2)c(=O)c1C=NCCN1CCN(C(=O)c2ccccc2F)CC1`, the inhibition is 17.1%.

For `COc1ccc(NC(=O)Nc2cccc3cccnc23)cc1`, the inhibition is 85.6% (active).

For `Nc1ccc(-c2nnc(-c3ccccc3)o2)cc1`, the inhibition was 51.4% (active).

Take `O=C(Nc1ccccc1)Nc1ccccc1C(=O)NCc1ccco1`: the inhibition is 60.7% (active).

As for `CCOC(=O)c1cnc2[nH]c3ccccc3n2c1=O`, the inhibition is 79% (active).

`Cc1cc(C(=O)N/N=C/c2ccc(N3CCOCC3)cc2)c(C)o1`: the inhibition is 86.6% (active).

Turning to `COc1ccccc1C(=O)Nc1ccc(NC(=O)c2ccco2)c(C)c1`, the inhibition is 47.1%.

As to `COc1cccc(OCC(O)CNC(=O)c2oc3c(C)c(C)ccc3c2C)c1` (stereo unspecified), the inhibition is -1.7%.

As for `COCn1c(COc2ccccc2)nc2ccccc21`, the inhibition is 39.5%.

`O=C(OC1CCOC1=O)c1ccc(-c2nc3ccccc3s2)s1` (stereo unspecified): the inhibition was 95.8% (active).

For `Nc1ccccc1/C=N\N=C/c1ccccc1N`, the inhibition is 45.3%.

Consider `CC(=O)Oc1ccc2c(=O)oc(-c3ccc([N+](=O)[O-])cc3)nc2c1`, for which the inhibition is -1.5%.

Take `CCOc1ccc2nc(C(=O)N3CCCC(C)C3)sc2c1` (stereo unspecified): the inhibition was 68.3% (active).

With `Clc1ccc(Nc2ccc3ccccc3n2)cc1`, the inhibition was 88.2% (active).

On to `COC(=O)c1ccc(NCC(=O)c2ccccc2)cc1`, for which the inhibition is 97.3% (active).

On to `CCOC(=O)/C(C#N)=C/c1ccc(N2CCCCC2)cc1`, for which the inhibition is 34.1%.

Turning to `c1ccc(-c2cc(-c3ccccc3)[nH]n2)cc1`, the inhibition is 64.5% (active).

(Values after PubChem BioAssay.)
